According to PubChem BioAssay:
Calls of active or inactive are those of the source.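 The calls were made as follows, unless noted: active = fluorescence slope after compound addition differing from the mean of all screened samples at 99.7% confidence, in either direction; inactive = the rest.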

Legend:
[1] = inhibitors of TNFa-induced NFkB p65 translocation, primary screen, imaging, HUVEC, MLSMR starter and 10KST1 sets (AID 438;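 active = inhibition above 20% together with a positive visual image hit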;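 also: compound added about 3h40 before a 20 min TNFalpha stimulation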;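 as to inhibition: signal is the nuclear over cytoplasmic p65 intensity ratio per well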); conditions: HUVEC TNFa-induced p65 nuclear translocation; cell count: measured here: nuclei count (cytotoxicity indicator), at 2.08 µM; inhibition: at 2 µM, stronger effect = higher value, 0% TNFa-plus-vehicle, 100% no-TNFa wells
[2] = reduction of polyQ htt aggregates in cells – imaging, exon1htt(103Q)mCFP cells, high-content imaging, primary screen (AID 483;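 active = visual image review flags a hit and inhibition of aggregation exceeds 20%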;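 also: compound exposure lasted 3 days before fixation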;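 as to nuclei count: percent of the per-plate median nuclei count of sample wells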); conditions: exon1htt(103Q)mCFP cell line, aggregate imaging, at 2 µM; inhibition of aggregation: stronger effect = higher value; nuclei count: measured here: cell count, toxicity
[3] = endothelial E-selectin expression blockers – imaging, HUVEC, immunofluorescence, MLSMR starter and 10KST1 sets, primary screen (AID 487;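 active = visually confirmed hit in the image check and inhibition above 20%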;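 as to inhibition: signal is fraction of cell area covered by stained E-selectin grains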;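 as to nuclei count: 100% = median nuclei count of all wells on the same plate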); conditions: HUVEC TNFalpha-induced E-selectin immunofluorescence imaging, at 2 µM; inhibition: stronger effect = higher value; nuclei count: measured here: cell number, toxicity
[4] = biological target: Voltage-gated potassium channel subunit beta-2 (Rattus norvegicus) (UniProt P62483); assay: inhibitors of rat Kvbeta2 reductase activity – biochemical, NADPH fluorescence, primary screen (AID 622;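 active = fluorescence slope higher than the sample average by over 3 SD, cut at about -0.22 in these data, passing the limit was not always enough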;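 also: slope of raw intensity against log time taken from 70 to 1610 s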); conditions: recombinant KvBeta, 4-cyanobenzaldehyde reduction, at 10 µM, stronger effect = higher value
Chain of Voltage-gated potassium channel subunit beta-2 (Rattus norvegicus) (P62483 whole entry, looked up): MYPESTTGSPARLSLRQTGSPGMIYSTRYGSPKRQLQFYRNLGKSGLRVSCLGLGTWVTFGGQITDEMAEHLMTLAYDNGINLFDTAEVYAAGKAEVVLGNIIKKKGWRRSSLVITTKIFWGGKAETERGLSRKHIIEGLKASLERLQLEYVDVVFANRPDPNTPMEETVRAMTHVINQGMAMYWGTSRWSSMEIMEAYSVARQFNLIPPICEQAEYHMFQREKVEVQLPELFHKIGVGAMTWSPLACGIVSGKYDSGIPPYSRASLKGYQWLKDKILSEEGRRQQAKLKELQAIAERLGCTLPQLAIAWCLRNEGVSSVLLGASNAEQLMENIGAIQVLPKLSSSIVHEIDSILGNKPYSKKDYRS

[5] = biological target: Voltage-gated potassium channel subunit beta-2 (Rattus norvegicus) (UniProt P62483); assay: enhancers of rat Kvbeta2 NADPH turnover – biochemical, NADPH fluorescence, primary screen (AID 623;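 active = NADPH fluorescence slope more negative than the mean of all samples by about 3 SD, 99.7% confidence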;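 also: fluorescence intensity change per second fitted from 20 to 320 s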); conditions: Recombinant KvBeta, NADPH fluorescence decrease slope, 10 min; at 10 µM; stronger effect = lower value
[6] = biological target: Alpha-2C adrenergic receptor (Homo sapiens) (UniProt P18825); assay: compounds altering alpha2C-coupled GIRK flux – cell-based, HEK293 alpha2C/GIRK1/2, thallium flux, primary screen (AID 624); conditions: thallium flux BTC fluorescence, at 10 µM, actives lie on both sides;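 also: slope of fluorescence ratio to pre-addition baseline per second over 15 to 24 s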
Chain of Alpha-2C adrenergic receptor (Homo sapiens) (P18825 whole entry, looked up): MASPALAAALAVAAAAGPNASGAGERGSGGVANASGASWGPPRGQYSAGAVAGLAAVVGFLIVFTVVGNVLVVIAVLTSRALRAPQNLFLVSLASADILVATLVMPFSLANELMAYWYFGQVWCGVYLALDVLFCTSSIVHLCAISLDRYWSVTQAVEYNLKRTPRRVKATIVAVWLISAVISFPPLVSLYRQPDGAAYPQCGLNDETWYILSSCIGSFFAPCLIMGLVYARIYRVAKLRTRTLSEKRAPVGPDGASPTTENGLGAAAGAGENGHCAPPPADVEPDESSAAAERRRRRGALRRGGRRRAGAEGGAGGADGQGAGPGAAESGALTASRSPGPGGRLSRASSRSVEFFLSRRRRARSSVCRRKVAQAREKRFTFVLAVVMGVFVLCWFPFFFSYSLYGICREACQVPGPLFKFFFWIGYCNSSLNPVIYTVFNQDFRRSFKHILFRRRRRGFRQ

[7] = blockers of RIG-like receptor reporter activation – cell-based, Sendai virus stimulus, luciferase, 10K MLSCN set, TLR/RLR signaling modifier project, primary screen (AID 602276;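 active = inhibition at or above 50% at 10 µM; inactive = inhibition below 50%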;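 also: firefly luciferase from ISG56 promoter only with Renilla not read in this screen; 0% = Sendai virus plus DMSO and 100% = medium plus DMSO without virus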); conditions: HEK293 RL24 IRF3 luciferase reporter, at 10 µM, stronger effect = higher value
[8] = TLR3 IRF3 reporter activation blockers – cell-based, poly I:C stimulus, luciferase, 10K MLSCN set, primary screen (AID 602277;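 active = inhibition of the reporter signal at or above 50%; inactive = inhibition below 50%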); conditions: HEK293-TLR3 RL24 IRF3 luciferase reporter, at 10 µM, stronger effect = higher value

Row | SMILES | cell count [1] | inhibition [1] | inhibition of aggregation [2] | nuclei count [2] [%] | inhibition [3] | nuclei count [3] [%] | fluorescence slope [4] | NADPH fluorescence slope [5] | slope [6] | inhibition [7] | inhibition [8]
1 | COc1ccc(Cn2nnnc2C(c2cccnc2)N2CCN(c3ccc(O)cc3)CC2)cc1 (stereo unspecified) | 682 | -7.2% (inactive) | -1.9% (inactive) | 92.7 | -51.9% (inactive) | 117 | -0.514 (inactive) | -5.3e-05 (inactive) | 0.00403 (inactive) | 15% (inactive) | 21.3% (inactive)
2 | CCOC(=O)C(CCc1nnc(N)s1)C(=O)OCC | 710 | -6.3% (inactive) | 3.1% (inactive) | 105 | -16.4% (inactive) | 98.7 | -0.474 (inactive) | 1.7e-06 (inactive) | 0.00419 (inactive) | 16.5% (inactive) | 11.9% (inactive)
3 | CCOC(=O)C1=C(N)OC2=C(C(=O)CC(C)(C)C2)C1c1ccco1 (stereo unspecified) | 382 | 1% (inactive) | -38.9% (inactive) | 104 | -61.3% (inactive) | 110 | -0.566 (inactive) | 5.5e-05 (inactive) | 0.00621 (inactive) | -0.305% (inactive) | -16.2% (inactive)
4 | CCOCCCNC(=O)C1CCCN(S(=O)(=O)CC)C1 (stereo unspecified) | 630 | -36% (inactive) | -6.6% (inactive) | 112 | -3.3% (inactive) | 95.1 | -0.408 (inactive) | -4e-05 (inactive) | 0.00421 (inactive) | 15.1% (inactive) | 12.2% (inactive)
5 | COc1ccc(Cn2nnnc2C(c2ccccn2)N2CCN(c3cc(Cl)ccc3C)CC2)cc1 (stereo unspecified) | 669 | -8% (inactive) | 2.5% (inactive) | 112 | -18.4% (inactive) | 104 | -0.217 (inactive) | -1.3e-05 (inactive) | 0.00703 (inactive) | 21.3% (inactive) | 37.4% (inactive)
6 | CCSc1cc(C2C(C(=O)OC)=C(C)NC3=C2C(=O)CCC3)c(C)o1 (stereo unspecified) | 737 | -6.1% (inactive) | 8.4% (inactive) | 96.3 | -52.7% (inactive) | 129 | -0.593 (inactive) | -2.7e-05 (inactive) | 0.00339 (inactive) | 16.1% (inactive) | 22.6% (inactive)
7 | O=C(NCc1cccnc1)C1CCCN(S(=O)(=O)c2ccc(Cl)cc2)C1 (stereo unspecified) | 638 | -48% (inactive) | -4.5% (inactive) | 98 | -19.2% (inactive) | 104 | -0.601 (inactive) | -4.7e-05 (inactive) | 0.00732 (inactive) | -7.82% (inactive) | -2.22% (inactive)
8 | CCC(C)(C(=O)NC1CCCCC1)N(Cc1ccco1)C(=O)c1ccc2c(c1)OCO2 (stereo unspecified) | 593 | -9.3% (inactive) | -2.7% (inactive) | 80.7 | 25.6% (inactive) | 95.5 | -0.423 (inactive) | -7.4e-06 (inactive) | 0.00563 (inactive) | 21.1% (inactive) | 49.5% (inactive)
9 | Cc1cc(NC(=O)c2cccc(S(=O)(=O)N3CC(c4ccccc4)CC3=O)c2)no1 (stereo unspecified) | 873 | -1.2% (inactive) | 2.3% (inactive) | 107 | -44.9% (inactive) | 121 | -0.562 (inactive) | -5.1e-05 (inactive) | 0.00664 (inactive) | 8.54% (inactive) | 25.9% (inactive)
10 | COc1cc(S(=O)(=O)N2CCOCC2)ccc1NC(=O)COC(=O)C12CC3CC(CC(C3)C1)C2 | 533 | -24.9% (inactive) | -8.6% (inactive) | 108 | 27.1% (inactive) | 89.4 | -0.258 (inactive) | 2.4e-06 (inactive) | 0.00665 (inactive) | 8.59% (inactive) | 19.8% (inactive)
11 | Cc1cc(C)c2c(=O)n(CC(=O)NCCCN3CCN(c4ccccc4F)CC3)sc2n1 | 725 | -2.8% (inactive) | 2.8% (inactive) | 105 | -81.4% (inactive) | 119 | -0.525 (inactive) | -4.4e-05 (inactive) | 0.00504 (inactive) | 12% (inactive) | 34.1% (inactive)
12 | Cc1ccc(CCSCC(=O)O)cn1 | 174 | 4.9% (inactive) | 1.9% (inactive) | 90 | 10.4% (inactive) | 83.6 | -0.428 (inactive) | -1.1e-05 (inactive) | 0.00565 (inactive) | 4.3% (inactive) | 0.219% (inactive)
13 | O=c1c2ccccc2c(/C=N/n2cnnc2)c(O)n1-c1ccccc1 | 408 | -1.9% (inactive) | -43% (inactive) | 58.6 | -12.2% (inactive) | 101 | -0.102 (active) | -7.7e-05 (inactive) | 0.00664 (inactive) | -3.33% (inactive) | 6.58% (inactive)
14 | Cc1cc2ccccc2c(=O)n1CC(=O)Nc1ccc2c(c1)OCO2 | 455 | 0% (inactive) | -12.3% (inactive) | 108 | -85.2% (inactive) | 109 | -0.48 (inactive) | -2.6e-05 (inactive) | 0.00487 (inactive) | 2.31% (inactive) | 23.9% (inactive)
15 | N#Cc1nc(-c2ccccc2Cl)oc1N1CCOCC1 | 332 | 5% (inactive) | 10.4% (inactive) | 96.7 | -53.5% (inactive) | 116 | -0.356 (inactive) | 3.4e-06 (inactive) | 0.00468 (inactive) | 5.17% (inactive) | -5.75% (inactive)
16 | Cc1nc2ccccc2c2oc(C(=O)NCCN3CCCCC3C)cc12 (stereo unspecified) | 558 | 5.4% (inactive) | 15.4% (inactive) | 87.5 | -1.3% (inactive) | 120 | -0.614 (inactive) | -3.9e-05 (inactive) | 0.00617 (inactive) | 7.56% (inactive) | 66.5% (active)
17 | N#CCCNCC1(c2ccccc2)CCCC1 | 567 | -9.1% (inactive) | -10.6% (inactive) | 108 | 1.8% (inactive) | 104 | -0.576 (inactive) | -4.5e-05 (inactive) | 0.00572 (inactive) | 2.93% (inactive) | 9.79% (inactive)
18 | CC1NC2(C(=O)N(Cc3ccccc3)c3ccccc32)C2C(=O)N(c3ccccc3)C(=O)C12 (stereo unspecified) | 643 | -5.3% (inactive) | 2.9% (inactive) | 113 | -33.8% (inactive) | 109 | -0.567 (inactive) | -5.5e-05 (inactive) | 0.0066 (inactive) | 4.63% (inactive) | 26% (inactive)
19 | COCc1nnc(NC(=O)CCCOc2ccccc2)s1 | 732 | 2.1% (inactive) | -7.8% (inactive) | 92 | -11.3% (inactive) | 103 | -0.42 (inactive) | 9.1e-06 (inactive) | 0.00536 (inactive) | 1.61% (inactive) | 9.03% (inactive)
20 | COc1ccc(C(=O)Nc2cccc(C)c2)cc1S(=O)(=O)N1CCOCC1 | 550 | -25.9% (inactive) | 0.7% (inactive) | 102 | -48.3% (inactive) | 111 | -0.572 (inactive) | -5.7e-05 (inactive) | 0.0063 (inactive) | 6.15% (inactive) | 3.92% (inactive)
21 | CC1CCCCC1NC(=O)CN1CCN(Cc2ccccc2Cl)C1=O (stereo unspecified) | 667 | -0.2% (inactive) | 10.7% (inactive) | 64.8 | -22.2% (inactive) | 98.9 | -0.455 (inactive) | -6.3e-05 (inactive) | 0.00454 (inactive) | 10.1% (inactive) | 20.3% (inactive)
22 | CN(CC(=O)Nc1nccs1)S(=O)(=O)c1ccc(F)cc1 | 352 | -6.5% (inactive) | -4.8% (inactive) | 110 | -35.4% (inactive) | 101 | -0.465 (inactive) | -9.5e-06 (inactive) | 0.00636 (inactive) | -24.4% (inactive) | 1.06% (inactive)
23 | Nc1cc(-c2ccc(Br)cc2)nn1S(=O)(=O)c1ccccc1 | 807 | 6.9% (inactive) | -1% (inactive) | 93.9 | -57.9% (inactive) | 109 | -0.609 (inactive) | -1.6e-05 (inactive) | 0.00722 (inactive) | 6.44% (inactive) | 32.2% (inactive)
24 | COC(=O)Nc1nnc(CCc2ccccc2)s1 | 547 | 3.2% (inactive) | 2.7% (inactive) | 107 | -51.8% (inactive) | 113 | -0.509 (inactive) | -4.7e-05 (inactive) | 0.00467 (inactive) | 12.3% (inactive) | 2.62% (inactive)
25 | COC(=O)CCC(=O)Nc1cccc(Br)c1 | 495 | -5.7% (inactive) | -24.7% (inactive) | 111 | 56.2% (active) | 91.4 | -0.478 (inactive) | -0.000246 (inactive) | 0.00597 (inactive) | 9.55% (inactive) | 17.4% (inactive)
26 | O=C(CSc1nnc2scc(-c3ccccc3)n12)Nc1nsc(-c2ccccc2)n1 | 673 | -14.1% (inactive) | 2.8% (inactive) | 107 | 34.5% (inactive) | 97.5 | -0.381 (inactive) | 1.4e-05 (inactive) | 0.00626 (inactive) | 9.78% (inactive) | -32.6% (inactive)
